Compound activity as filed in PubChem BioAssay.
PRMT1 FP inh = PRMT1 methyltransferase inhibitors, primary screen, biochemical, fluorescence polarization; Protein arginine N-methyltransferase 1 (Homo sapiens), Q99873; recombinant PRMT1, activity-based probe fluorescence polarization; inhibition, % at 2.79 µM; 1.3% of 370,000 active; AID 652257, 2013;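 active means inhibition above about 21% made by adding two undisclosed values, limit read from the data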
TLR4-MyD88 BLA = inhibitors of TLR4-MyD88 association in cells, primary screen, cell-based, HeLa CL3-4, BLA complementation, FRET ratio | Toll-like receptor 4 (Homo sapiens) + Myeloid differentiation primary response protein … | HeLa CL3-4 TLR4/MyD88 BLA complementation | inhibition, % at 8.4 µM | 0.18% of 200,000 active | AID 861, 2007; in the data active means inhibition above about 25%;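 further: 0% = vehicle and 100% = reference inhibitor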
TLR9-MyD88 inh = inhibitors of TLR9-MyD88 association in cells, primary screen, cell-based, CHO, BLA complementation, fluorescence | CCF4 FRET ratio | inhibition, % at 4.98 µM | 0.21% of 340,000 active | AID 504734, 2011;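 active means inhibition above the mean over all tested compounds plus 3 SD, cut at about 21% in these data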;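 further: 0% = DMSO only wells and 100% = clavulanate BLA inhibitor control wells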
rCAG RNA binder = binders of r(CAG) RNA repeats, primary screen, biochemical, fluorescence; r(CAG) RNA repeat, TO-PRO-1 dye displacement fluorescence; inhibition, % at 3 µM; 1.3% of 370,000 active;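 active means inhibition above the plate cutoff, the mean of all test compounds on that plate plus 3 SD, cut at about 35% in these data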;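 further: 0% = DMSO alone and 100% = 100 µM mitoxantrone as full dye displacement; higher means more dye released from RNA so lower well fluorescence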
NOD2-RIPK2 inh = NOD2-RIPK2 binding disruptors in cells, primary screen, fluorescence, CHO cells, BLA complementation. inhibition, % at 4.98 µM. CCF4 ratio. 0.38% of 360,000 active. Receptor-interacting serine/threonine-protein kinase 2 (Homo sapiens), O43353; in the data active means inhibition above about 21%;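 further: 0% = vehicle only and 100% = reference blocker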
Target sequence (O43353 whole entry, looked up): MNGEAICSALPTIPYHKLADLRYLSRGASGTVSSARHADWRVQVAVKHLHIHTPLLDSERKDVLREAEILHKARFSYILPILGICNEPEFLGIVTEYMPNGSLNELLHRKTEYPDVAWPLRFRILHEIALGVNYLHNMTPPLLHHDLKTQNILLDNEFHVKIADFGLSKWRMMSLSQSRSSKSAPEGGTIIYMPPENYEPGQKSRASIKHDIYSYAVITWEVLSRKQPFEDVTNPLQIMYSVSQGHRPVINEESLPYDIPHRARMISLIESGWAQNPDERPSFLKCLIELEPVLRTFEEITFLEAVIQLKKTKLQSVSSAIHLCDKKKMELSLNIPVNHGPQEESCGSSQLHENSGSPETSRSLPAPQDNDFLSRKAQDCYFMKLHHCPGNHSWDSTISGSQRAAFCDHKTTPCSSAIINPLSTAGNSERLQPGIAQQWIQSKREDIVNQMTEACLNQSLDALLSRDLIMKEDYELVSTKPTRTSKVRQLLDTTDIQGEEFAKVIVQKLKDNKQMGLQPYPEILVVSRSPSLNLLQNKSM
ABHD5 PLIN5 PPI = ABHD5-PLIN5 interaction inhibitors, primary screen, cell lysate, split luciferase complementation, luminescence; Split G. princeps luciferase complementation, 4 h; inhibition, % at 4 µM; 0.78% of 360,000 active; AID 602281, 2012;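 active means inhibition above the mean inhibition across every tested compound plus 3 SD, cut at about 22% in these data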;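 further: 0% = DMSO only wells and the 100% control is not disclosed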
PRMT1 inh conf = PRMT1 methyltransferase inhibitors, confirmation, biochemical, fluorescence polarization, triplicate; recombinant His-PRMT1, activity-based probe fluorescence polarization; inhibition, % at 2.79 µM; 42% of 3,300 active; shares compounds with PRMT1 FP inh; AID 687036, 2013;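 active means mean inhibition across replicates above the hit cutoff derived for the earlier primary screen, cut at about 22% in these data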
Numbers without * were called inactive; x = no result given. In the library only some 3.3% were active in any assay of this set; here they are far more common.

SMILES	PRMT1 FP inh	TLR4-MyD88 BLA	TLR9-MyD88 inh	rCAG RNA binder	NOD2-RIPK2 inh	ABHD5 PLIN5 PPI	PRMT1 inh conf
O=C(NC1CCCCC1)c1ccc(-c2ccccc2)cc1	41.6*	x	3.7	-3.7	-4.5	-8.1	-5.7
Cc1cc(-c2n[nH]c(=S)n2/N=C/C(Cl)=C/c2ccccc2)n[nH]1	25.9*	11.3	-7.6	31.5	-2.5	5.9	15.4
CCOC(=O)c1ccc(N2C(=O)CC(N3CCCC(C)C3)C2=O)cc1 (stereo not given)	7.8	5.6	-4.8	1.1	-5.4	-2.6	x
Cc1noc(/C=C/c2ccco2)c1S(=O)(=O)N1CCC(C(=O)NCc2ccco2)CC1	31.6*	-1.6	-8.5	23.1	-2.8	3.5	-0.2
CC(=O)Nc1ccc(S[C@@H](CCN2CC[C@H](C(C)(C)C)CCC2=O)c2ccccc2)cc1	44.9*	x	-11.8	1.4	6.4	-8.8	60.6*
CC(C)(C)c1ccc(/C=C/C(=O)Nc2cccnc2)cc1	5.4	x	-3.8	-1.4	4.7	-6.0	x
C=CCn1c(SCC(=O)NCC2CCCO2)nc2scc(-c3ccc(OC)cc3)c2c1=O (stereo not given)	3.7	x	3.7	-4.6	5.2	-2.2	x
O=C(Nc1ccc(S(=O)(=O)Nc2ncccn2)cc1)c1nn(Cc2ccccc2)c(=O)c2ccccc12	1.1	x	-1.9	23.0	0.6	4.8	x
NC(=O)/C=C\C(=O)Nc1cccc(C(F)(F)F)c1	50.7*	2.1	-6.7	-2.1	-3.0	13.0	25.0*
CCOc1ccc(NC(=O)Nc2cc(C(=O)O)ccc2N2CC3CC(C2)c2cccc(=O)n2C3)cc1 (stereo not given)	2.0	x	0.4	10.4	5.7	-2.4	x
CC(C)OC(=O)c1cc2c(ccn2C)n1CC(=O)N(Cc1ccccc1)c1ccc(F)cc1	25.0*	-14.7	3.2	3.2	-3.5	-12.8	4.9
COC(=O)CN(C#N)c1nc(NCc2ccccc2)nc(OC)n1	63.9*	x	-3.2	-0.9	-1.2	4.6	-2.6
O=c1c(C(c2ccc(Br)cc2)c2c(O)nc3n(c2=O)CCCS3)c(O)nc2n1CCCS2	9.6	x	-12.9	9.4	-2.6	-2.7	x
CCCCCCC1CC(CCc2nc(=S)[nH][nH]2)C(=O)O1 (stereo not given)	7.6	-7.3	-16.6	1.4	-1.6	-14.5	x
Cc1sc2nc(SCC(=O)NCc3ccco3)n(C)c(=O)c2c1C	-1.8	-4.4	-4.1	3.0	-0.3	5.0	x
Cc1[nH][nH]c(=O)c1N=Nc1ccccc1Cl	1.8	x	-2.9	2.2	10.1	-6.1	x
COc1ccc(N/C=C2\CCc3ccccc3C2=O)cc1	58.7*	2.7	12.2	-0.5	10.8	-12.7	43.7*
CCOc1cccc(N2C(=O)CC(NCc3ccc(S(N)(=O)=O)cc3)C2=O)c1 (stereo not given)	45.9*	10.4	-3.2	3.0	-1.0	1.7	-0.6
CCN(C(=O)COC(=O)/C=C/c1ccco1)c1c(N)n(Cc2ccccc2)c(=O)[nH]c1=O	30.0*	x	0.9	13.7	-15.8	15.9	-4.4
Cc1c(O)nc(SCC(=O)Nc2cccc(C(F)(F)F)c2)n(-c2ccccc2)c1=O	94.8*	x	-4.3	16.5	-4.7	-5.5	75.1*
Cc1cc(C)c(C(=O)COc2cccnc2[N+](=O)[O-])cc1C	37.5*	-1.8	-2.8	3.0	-2.1	-2.9	50.7*
CC(=O)Nc1ccc(SCCN2CC[C@@H](C)CCC2=O)cc1	24.9*	x	-13.7	-4.6	-2.2	-12.6	29.8*
CSc1ncc(Cl)c(C(=O)Nc2cccc3ccccc23)n1	2.2	2.0	-6.3	1.1	-11.9	-0.7	x
O=C1CC(SC(=S)C2CCCC2=O)C(=O)N1 (stereo not given)	64.2*	x	-7.1	19.2	8.6	-29.6	82.0*
O=C1NC(c2ccccc2)N=C2Oc3ccccc3C=C12 (stereo not given)	2.3	x	0.2	5.9	4.9	17.3	x
